Data reported in PubChem BioAssay AID1159580 (chemical genetic matrix, 2015).
In all, about 5,500 compounds went through this assay and about 2,000 (36%) were called active. Another 18% or so got no clear call; they are omitted. No stated cut-off is given here; in the data, active means normalized growth mostly below about 0.91 (no sharp cut-off); inconclusive means no clear call, values can overlap the other calls; inactive means mostly above about 0.92. The list shows a part of the results.

Experiment: chemical genetic growth profiling, strain panel (AID 1159580);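 further: tested at 20 µM; growth read once vehicle control cultures reached saturation at 30 °C; 1 = growth at the plate median or of vehicle wells; lower values mean less growth of the strain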
Conditions: S. cerevisiae deletion strains, growth OD
[1] = locus YHR030C, strain SLT2, active compounds read low
[2] = locus YHR079C, strain IRE1, active compounds read low
[3] = locus YJL095W, strain BCK1, active compounds read low
[4] = locus YJR066W, strain TOR1, active compounds read low
[5] = locus YLR113W, strain HOG1, active compounds read low
[6] = locus YNL183C, strain NPR1, active compounds read low
[7] = locus YOR231W, strain MKK1, active compounds read low
[8] = locus YPL256C, strain CLN2, active compounds read low

Measured: normalized growth

O=C(Oc1cccc2cccnc12)c1ccccc1
active: locus YAL030W, strain snc1, active compounds read low 0.928 | locus YDR137W, strain rgp1, active compounds read low 0.688 | locus YDR392W, strain spt3, active compounds read low 0.601 | locus YHR013C, strain ard1, active compounds read low 0.623 | locus YLL026W, active compounds read low 0.925 | locus YLR262C, strain YPT6 (second series), active compounds read low 0.776 | locus YLR320W, strain mms22, active compounds read low 0.875 | locus YMR058W, strain fet3, active compounds read low 0.897 | locus YNL071W, strain lat1, active compounds read low 0.875 | locus YOR070C, strain gyp1, active compounds read low 0.0944 | locus YOR270C, strain vph1, active compounds read low 0.414 | locus YPL078C, strain atp4, active compounds read low 0.878 | locus YPL106C, strain sse1, active compounds read low 0.732
inactive: locus YAL021C, strain ccr4, active compounds read low 0.962 | locus YAL026C, strain drs2, active compounds read low 0.921 | locus YBL061C, strain skt5, active compounds read low 0.951 | locus YBR009C, strain hhf1, active compounds read low 0.956 | locus YBR023C, strain chs3, active compounds read low 0.956 | locus YBR171W, strain sec66, active compounds read low 0.917 | locus YBR231C, strain swc5, active compounds read low 0.995 | locus YBR279W, strain paf1, active compounds read low 0.957 | locus YCL011C, strain gbp2, active compounds read low 0.959 | locus YCL016C, strain dcc1, active compounds read low 0.952 | locus YCL061C, strain MRC1, active compounds read low 0.967 | locus YCL069W, strain vba3, active compounds read low 0.948 | locus YCR088W, strain abp1, active compounds read low 0.936 | locus YDL005C, strain med2, active compounds read low 0.962 | locus YDL040C, strain nat1, active compounds read low 0.951 | locus YDR001C, strain nth1, active compounds read low 0.936 | locus YDR069C, strain doa4, active compounds read low 0.953 | locus YDR159W, strain sac3, active compounds read low 0.971 | locus YDR195W, strain ref2 1.12 | locus YDR297W, strain sur2, active compounds read low 0.937 | locus YDR334W, strain swr1, active compounds read low 0.921 | locus YDR335W, strain msn5, active compounds read low 0.938 | locus YEL003W, strain gim4, active compounds read low 0.94 | locus YEL037C, strain rad23, active compounds read low 0.961 | locus YEL061C, strain CIN8 (second series), active compounds read low 0.943 | locus YER015W, strain faa2, active compounds read low 0.965 | locus YER016W, strain bim1, active compounds read low 0.96 | locus YER111C, strain swi4, active compounds read low 0.955 | locus YER155C, strain BEM2 (second series), active compounds read low 0.89 | locus YFR010W, strain ubp6, active compounds read low 0.951 | locus YGL167C, strain pmr1, active compounds read low 0.927 | locus YGL173C, strain kem1, active compounds read low 0.908 | locus YGL227W, strain vid30, active compounds read low 0.939 | locus YGL240W, strain doc1, active compounds read low 0.93 | locus YGL253W, strain hxk2, active compounds read low 0.969 | locus YHR027C, strain rpn1, active compounds read low 0.929 | [1] 0.955 | [2] 0.955 | locus YHR142W, strain chs7, active compounds read low 0.897 | locus YJL092W, strain hpr5, active compounds read low 0.972 | locus YJL095W, strain BCK1 (second series), active compounds read low 0.955 | [3] 0.916 | locus YJL115W, strain asf1, active compounds read low 0.951 | locus YJL129C, strain trk1, active compounds read low 0.97 | locus YJL154C, strain vps35, active compounds read low 0.939 | locus YJL164C, strain tpk1, active compounds read low 0.957 | locus YJL166W, strain qcr8, active compounds read low 0.955 | locus YJL187C, strain SWE1, active compounds read low 0.951 | [4] 0.92 | locus YKL160W, strain elf1, active compounds read low 0.935 | locus YKR026C, strain gcn3, active compounds read low 0.951 | locus YKR091W, strain srl3, active compounds read low 0.951 | locus YLL001W, strain dnm1, active compounds read low 0.979 | locus YLL041C, strain sdh2, active compounds read low 0.967 | locus YLR027C, strain aat2, active compounds read low 0.95 | [5] 0.915 | locus YLR221C, strain rsa3, active compounds read low 0.958 | locus YLR258W, strain gsy2, active compounds read low 0.955 | locus YLR342W, strain FKS1, active compounds read low 0.962 | locus YLR357W, strain rsc2, active compounds read low 0.992 | locus YLR370C, strain arc18, active compounds read low 0.918 | locus YLR384C, strain iki3, active compounds read low 0.952 | locus YML120C, strain ndi1, active compounds read low 0.934 | locus YMR125W, strain sto1, active compounds read low 0.961 | locus YMR129W, active compounds read low 0.954 | locus YMR205C, strain PFK2, active compounds read low 0.973 | locus YMR231W, strain pep5, active compounds read low 0.969 | [6] 0.908 | locus YNL209W, strain ssb2, active compounds read low 0.946 | locus YNL248C, strain rpa49, active compounds read low 0.944 | locus YNL322C, strain KRE1 (second series), active compounds read low 0.963 | locus YNR049C, strain mso1, active compounds read low 0.944 | locus YOR001W, strain rrp6, active compounds read low 0.95 | locus YOR080W, strain dia2, active compounds read low 0.973 | locus YOR083W, strain WHI5, active compounds read low 0.945 | locus YOR106W, strain vam3, active compounds read low 0.905 | [7] 0.946 | locus YOR265W, strain rbl2, active compounds read low 0.955 | locus YOR290C, strain snf2, active compounds read low 0.945 | locus YPL051W, strain arl3, active compounds read low 0.932 | locus YPL240C, strain hsp82, active compounds read low 0.965 | [8] 0.961

CCCCCCCCCCCCSc1ncn[nH]1
inactive: locus YAR019C, strain CDC15, active compounds read low 0.985 | locus YBL105C, strain PKC1, active compounds read low 0.976 | locus YBR135W, strain CKS1, active compounds read low 0.968 | locus YBR136W, strain MEC1, active compounds read low 0.973 | locus YBR160W, strain CDC28, active compounds read low 0.971 | locus YDL017W, strain CDC7, active compounds read low 0.977 | locus YDL028C, strain MPS1, active compounds read low 0.976 | locus YDL101C, strain DUN1, active compounds read low 0.975 | locus YDL108W, strain KIN28, active compounds read low 0.969 | locus YDL132W, strain cdc53, active compounds read low 0.976 | locus YDL214C, strain PRR2, active compounds read low 0.735 | locus YDR052C, strain DBF4, active compounds read low 0.975 | locus YDR054C, strain cdc34, active compounds read low 0.98 | locus YDR226W, strain ADK1, active compounds read low 0.968 | locus YDR477W, strain SNF1, active compounds read low 0.734 | locus YER123W, strain YCK3, active compounds read low 0.645 | locus YER133W, strain GLC7, active compounds read low 0.88 | locus YFL009W, strain cdc4, active compounds read low 0.971 | locus YFL029C, strain CAK1, active compounds read low 0.981 | locus YFR003C, strain YPI1, active compounds read low 0.977 | locus YFR028C, strain CDC14, active compounds read low 0.977 | locus YGR040W, strain KSS1, active compounds read low 0.817 | locus YGR092W, strain DBF2, active compounds read low 0.595 | locus YIL147C, strain SLN1, active compounds read low 0.978 | locus YJL128C, strain PBS2, active compounds read low 0.939 | locus YJL157C, strain FAR1, active compounds read low 0.728 | locus YJR016C, strain ILV3, active compounds read low 0.975 | locus YJR066W, strain TOR1 (second series), active compounds read low 0.738 | locus YKL048C, strain ELM1, active compounds read low 0.821 | locus YKL067W, strain YNK1, active compounds read low 0.85 | locus YKL193C, strain SDS22, active compounds read low 0.976 | locus YKL203C, strain TOR2, active compounds read low 0.731 | locus YML070W, strain DAK1, active compounds read low 0.789 | locus YMR001C, strain CDC5, active compounds read low 0.976 | locus YMR205C, strain PFK2 (second series), active compounds read low 0.771 | locus YMR277W, strain FCP1, active compounds read low 0.975 | locus YNL006W, strain LST8, active compounds read low 0.986 | locus YNL161W, strain CBK1, active compounds read low 0.981 | locus YNL207W, strain RIO2, active compounds read low 0.978 | locus YNL222W, strain SSU72, active compounds read low 0.972 | locus YOL078W, strain AVO1, active compounds read low 0.973 | locus YOL136C, strain PFK27, active compounds read low 0.723 | locus YOR061W, strain CKA2, active compounds read low 0.84 | locus YOR119C, strain RIO1, active compounds read low 0.655 | locus YOR329C, strain SCD5, active compounds read low 0.984 | locus YPL209C, strain IPL1, active compounds read low 0.982 | locus YPR025C, strain CCL1, active compounds read low 0.972 | locus YPR106W, strain ISR1, active compounds read low 0.991 | locus YPR111W, strain DBF20, active compounds read low 0.973 | strain NNK1, active compounds read low 0.983 | strain TSCII, active compounds read low 0.975
active: locus YFR019W, strain FAB1, active compounds read low 0.443 | locus YGR052W, strain FMP48, active compounds read low 0.511 | [1] 0.135 | [2] 0.254 | locus YHR082C, strain KSP1, active compounds read low 0.209 | locus YHR205W, strain SCH9, active compounds read low 0.294 | [3] 0.279 | [4] 0.297 | [5] 0.479 | locus YLR133W, strain CKI1, active compounds read low 0.566 | locus YLR403W, strain SFP1, active compounds read low 0.447 | locus YNL020C, strain ARK1, active compounds read low 0.523 | [6] 0.444 | locus YNL307C, strain MCK1 (second series), active compounds read low 0.478 | [7] 0.439 | locus YPL031C, strain PHO85, active compounds read low 0.542 | locus YPL153C, strain RAD53, active compounds read low 0.556 | locus YPL204W, strain HRR25, active compounds read low 0.556 | [8] 0.318
